Results on 38 molecules are retold here after PubChem BioAssay.

Unmarked numbers belong to inactive results. The source made the active and inactive calls.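 The calls were made as follows: active = compounds that lower survival of DLD-1 colon cancer cells in the luminescence readout, no cutoff given; inactive = the rest.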 Peptide text beside a SMILES is read from it.

The experiment in a line: decreased DLD-1 cellular survival, CellTiter-Glo luminescent readout, NPC compound collection, primary HTS (AID 1117346). To be noted: DLD-1 viability, CellTiter-Glo luminescence; at 20 µM (top of the series). A general note: In ATP-based viability assays light output follows the ATP content of the culture.
Take `CCCC(C(=O)OCCN(CC)CC)(c1ccccc1)c1ccccc1`: the viability decrease (inhibition) was 62.5% (active).

With `O=C(Nc1ccc([N+](=O)[O-])cc1Cl)c1cc(Cl)ccc1O`, the viability decrease (inhibition) was 102% (active).

Consider `C=CC(N)CCC(=O)O` (stereo not drawn), for which the viability decrease (inhibition) was -6.8%.

For the molecule `CC1(C)O[C@@H]2C[C@H]3[C@@H]4CCC5=CC(=O)CC[C@]5(C)[C@@]4(F)[C@@H](O)C[C@]3(C)[C@]2(C(=O)CCl)O1`, the viability decrease (inhibition) was -22.2%.

As to `CNC1(C)C2CCC(C2)C1(C)C` (stereo not drawn), the viability decrease (inhibition) is 1.8%.

In the case of `NCCS`, the viability decrease (inhibition) was -14.1%.

For the molecule `OC[C@H]1O[C@@H](O[C@@H]2[C@@H](CO)O[C@](O)(CO)[C@H]2O)[C@H](O)[C@@H](O)[C@H]1O`, the viability decrease (inhibition) was -4.2%.

Regarding `Nc1c2c(nc3ccccc13)CCCC2O` (stereo not drawn), the viability decrease (inhibition) is -22.2%.

`CSc1ccc2c(c1)C(N1CCN(C)CC1)Cc1ccccc1S2` (stereo not drawn): the viability decrease (inhibition) is 102% (active).

Take `Cc1ccc(C(=O)Nc2ccc(S(=O)(=O)O)c3cc(S(=O)(=O)O)cc(S(=O)(=O)O)c23)cc1NC(=O)c1cccc(NC(=O)Nc2cccc(C(=O)Nc3cc(C(=O)Nc4ccc(S(=O)(=O)O)c5cc(S(=O)(=O)O)cc(S(=O)(=O)O)c45)ccc3C)c2)c1`: the viability decrease (inhibition) is 8.3%.

For the molecule `C[N+]1(CCCCC[N+]2(C)CCCC2)CCCC1`, the viability decrease (inhibition) was 6.3%.

In the case of `CCCCCN(CCCCC)C(=O)C(CCC(=O)O)NC(=O)c1ccc(Cl)c(Cl)c1` (stereo not drawn), the viability decrease (inhibition) was 38.9%.

`NC(=O)NO`: the viability decrease (inhibition) is -7.1%.

As to `CCOC(=O)C(C)(C)Oc1ccc(Cl)cc1`, the viability decrease (inhibition) is -40.7%.

On to `CC(=O)OC(C)C[N+](C)(C)C` (stereo not drawn), for which the viability decrease (inhibition) is -8.2%.

Consider `NNc1nncc2ccccc12`, for which the viability decrease (inhibition) was -2.1%.

Regarding `CCOC(=O)NNc1nncc2ccccc12`, the viability decrease (inhibition) is 6.7%.

On to `COC(=O)[C@H](Cc1ccccc1)NC(=O)[C@@H](N)CC(=O)O` (H-Asp-Phe-OMe), for which the viability decrease (inhibition) was 9.55%.

On to `COc1ccnc(CS(=O)c2nc3ccc(OC(F)F)cc3[nH]2)c1OC` (stereo not drawn), for which the viability decrease (inhibition) was -5.4%.

For the molecule `COC(=O)[C@@H]1[C@H]2C[C@H]3c4[nH]c5ccccc5c4CCN3C[C@@H]2CC[C@@H]1O`, the viability decrease (inhibition) is -9.4%.

As for `CC(=O)Oc1ccccc1C(=O)O`, the viability decrease (inhibition) was -4.2%.

Take `Cn1cnc2c1c(=O)[nH]c(=O)n2C`: the viability decrease (inhibition) was -19.1%.

As for `O=C(COc1ccc(Cl)cc1)N1CCN(Cc2ccc3c(c2)OCO3)CC1`, the viability decrease (inhibition) is 52.6% (active).

For the molecule `C[n+]1cc2c3c(ccc2c2ccc4cc5c(cc4c21)OCO5)OCO3`, the viability decrease (inhibition) is 105% (active).

`CN(C)[C@@H]1C(=O)C(C(N)=O)=C(O)[C@@]2(O)C(=O)C3=C(O)c4c(O)ccc(Cl)c4[C@@H](O)[C@H]3C[C@@H]12`: the viability decrease (inhibition) was 94.7% (active).

For the molecule `Cc1cc(N)c2ccccc2[n+]1CCCCCCCCCC[n+]1c(C)cc(N)c2ccccc21`, the viability decrease (inhibition) was 85.1% (active).

For `C=Cc1c(C)c2cc3[nH]c(cc4nc(cc5nc(cc1[nH]2)C(C)=C5CCC(=O)O)C(CCC(=O)O)=C4C)c(C)c3C=C`, the viability decrease (inhibition) is 93% (active).

For the molecule `CCN(CC)C(C)CN1c2ccccc2Sc2ccccc21` (stereo not drawn), the viability decrease (inhibition) was 76.9% (active).

`NCCCCCC(=O)O`: the viability decrease (inhibition) was -9.4%.

With `CCN(CC)CCNC(=O)c1ccc(NC(C)=O)cc1`, the viability decrease (inhibition) was 19.5%.

With `CCOC(=O)c1ccc(N)cc1`, the viability decrease (inhibition) is 18.2%.

Regarding `CNC[C@H](O)c1cccc(O)c1`, the viability decrease (inhibition) is -9.9%.

With `O=c1c(O)c(-c2ccc(O)c(O)c2)oc2cc(O)cc(O)c12`, the viability decrease (inhibition) is 46.2%.

Consider `O=C(OCC(O)CO)c1ccccc1Nc1ccnc2cc(Cl)ccc12` (stereo not drawn), for which the viability decrease (inhibition) was 6.3%.

For `CC(=O)O[C@]1(C(C)=O)CC[C@H]2[C@@H]3C=C(Cl)C4=CC(=O)[C@@H]5C[C@@H]5[C@]4(C)[C@H]3CC[C@@]21C`, the viability decrease (inhibition) was -4.3%.

Take `C[C@H]1O[C@@H](n2cc(F)c(=O)[nH]c2=O)[C@H](O)[C@@H]1O`: the viability decrease (inhibition) was 8.35%.

Regarding `CC1(C)NC(=O)N(c2ccc([N+](=O)[O-])c(C(F)(F)F)c2)C1=O`, the viability decrease (inhibition) is -16.7%.

On to `C[N+](C)(C)CCCCCC[N+](C)(C)C`, for which the viability decrease (inhibition) is 5.4%.
